# Compound activity from PubChem.
# Compounds with a hit are over-represented: about 3.6% of the library has one in this group of screens.
# Pf apPOL block: Pf-apPOL DNA polymerase inhibition | Recombinant Pf-apPOL, molecular beacon fluorescence, 1.5 h | inhibition, % at 10 µM | 0.25% of 210,000 active
# mHTT-CaM PPI inh: mHTT-calmodulin interaction abrogation; 3.6% of 190,000 active; AlphaScreen His-mHTT/GST-CaM binding, luminescence; inhibition, % at 15 µM; P42858;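 also: 0% = both proteins with DMSO and 100% = one protein alone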
# An asterisk follows results filed as active; · = not tested or not shown. Rule as the data show it: active = inhibition above about 50%; inactive = the rest.
SMILES,Pf apPOL block,mHTT-CaM PPI inh
Cc1ccnc(NC(c2ccncc2)c2ccc3cccnc3c2O)c1 (centres undefined),4.9,100.0*
CCCOc1ccc(/C=C2/C(=O)ON=C2C)cc1Cl,9.3,58.0*
CC1=C(C(=O)Nc2ccc(F)cc2F)C2(CCC(C)CC2)OC1=O (centres undefined),-1.2,-8.6
CC1=NN(c2ccc(Br)cc2)C(=O)/C1=C/c1ccc(N(C)C)cc1,3.3,37.0
COc1ccc(C(=O)N2CCc3cn(C)c4cccc(c34)C2)c(OC)c1,-2.3,47.5
COc1ccccc1-c1cc2c(c3c1ccn3C)C1CCC2O1 (centres undefined),-0.8,22.8
COc1cccc(CNC(=O)C2CCN(CC(=O)Nc3ccc(C)cc3)CC2)c1,-0.9,-1.7
Fc1ccc(CN2CCN(c3ncccn3)CC2)c(F)c1,-4.5,-5.9
COc1cc(CSc2nc(CC(=O)Nc3ccccc3C(N)=O)cs2)cc(OC)c1,-2.2,9.2
Cc1[nH]c(=O)[nH]c(=O)c1CCc1nnc(SCC(=O)NCc2ccco2)o1,-2.3,-6.1
Cc1cc(C(=O)O)c(-c2ccccc2)o1,-2.9,-2.2
COc1ccc(CN2CC[C@H]3C=CC[C@@H](C(=O)Nc4ccc(Cl)c(C(F)(F)F)c4)[C@H]3C2=O)cc1OC,-7.1,56.4*
Fc1ccc(C2=Nc3ccc(F)cc3NC(c3ccccc3)=N2)cc1,-3.1,7.0
Cc1cccc(-c2nnc(-c3ccncc3)o2)c1,-2.3,1.1
COc1ccc(Br)cc1C1=N/C(=C/c2ccc(F)cc2)C(=O)O1,-2.2,2.0
CCc1nnc(SCC(=O)Nc2cccc(C(F)(F)F)c2)nc1CC,-1.3,-5.0
COC(=O)c1cc2c(O)cccc2[nH]1,-14.9,-0.1
O=[N+]([O-])c1cc(NC2OCC(O)C(O)C2O)ccc1S(=O)(=O)O (centres undefined),61.8*,-5.0
COc1ccc(C2CC(c3cccc(F)c3)=NN2C(=O)CN2CCOCC2)cc1 (centres undefined),-4.6,73.7*
O=c1oc2c(-c3ccc([N+](=O)[O-])cc3)cc(O)cc2s1,2.2,8.6
O=[N+]([O-])c1cc2c(cc1C=Nc1ccc(O)c(-c3nc4ccccc4[nH]3)c1)OCO2,4.3,65.0*
C(=C\c1ccco1)/c1nc2ccccc2[nH]1,-3.0,48.9
CC1CCC(NC(=O)c2cc3c(s2)CN(C2CCCC2)C3)CC1 (centres undefined),-3.2,9.4
Cc1ccnc(NS(=O)(=O)c2ccc(NC(=O)CSc3nc(C)cc(=O)[nH]3)cc2)n1,-1.7,-3.0
COc1ccc(-c2csc(Nc3ccc(N)cc3)n2)cc1,-2.4,87.7*
SMILES,Pf apPOL block,mHTT-CaM PPI inh
Cc1cc(C)n2nc(SCCC(=O)NCc3ccc(F)cc3)nc2n1,-10.4,-3.0
O=C1CC(c2ccc3c(c2)OCO3)Sc2nc(-c3ccccc3)nn21 (centres undefined),-7.5,1.0
CCOc1cc(/C=C2/SC(=Nc3ccccc3Cl)NC2=O)ccc1O,-4.9,53.0*
O=C(c1cccc(N2CCNC(c3ccccc3)C2)n1)N1CCN(c2ccc(F)cc2)CC1 (centres undefined),-6.5,50.7*
Cc1cccc(N2CCN(C(=O)c3sc(Nc4ccc(F)cn4)nc3C)CC2)c1,-3.7,85.0*
Oc1cccc(CNc2ccc3[nH]ncc3c2)c1,-4.6,76.9*
Cc1ccc(NC(=O)c2c(-c3c(Cl)cccc3Cl)noc2C)c([N+](=O)[O-])c1,6.1,18.9
CCc1cccc(Nc2c(-c3nc(C)no3)cnc3nc(C)ccc23)c1,-15.0,68.0*
COC(=O)c1ccc(N2C(c3cccc(OC)c3)=Cc3ccc(F)cc3C2c2c(C)[nH]c3ccccc23)cc1 (centres undefined),1.0,2.0
Clc1ccc(C2CC(c3ccc4c(c3)OCO4)Nc3nnnn32)cc1 (centres undefined),0.8,18.3
COCC1Cc2cc(OC)c3c(c2C(c2ccc(OC)c(OC)c2)C1COC)OCO3 (centres undefined),-6.3,·
O=C(Nc1ccc(F)c(Cl)c1)c1cc(S(=O)(=O)NCCc2ccccc2)ccc1F,-6.2,76.0*
COc1ccc(Cl)cc1Nc1ncnc2sc3c(c12)CCC(C)C3 (centres undefined),0.6,-5.5
Cc1nc2cc(N=Cc3ccc(Br)cc3)ccc2n1C,52.9*,5.0
Cc1ccccc1C(=O)N1CCC2(C1)NCc1ccccc1NC2=NC(C)(C)C (centres undefined),-4.2,28.1
CC1=C(C(=O)Nc2cc(C)ccn2)C(c2cc(C)sc2C)C2=C(CCCC2=O)N1 (centres undefined),1.0,4.0
CS(=O)(=O)N(CC(=O)Nc1ccccc1C(=O)NCc1ccccc1)c1ccc(Cl)cc1,4.9,21.1
CC(=O)Nc1ccc(-c2nc3ccc(NC(C)=O)cc3[nH]2)cc1,81.4*,0.8
c1coc(C2=Nc3ccccc3SC(c3ccc4c(c3)OCO4)C2)c1 (centres undefined),-4.2,51.0*
CCCNS(=O)(=O)c1cc2n(c1)CCCNC2=O,-2.9,-5.4
Cc1ccc(Cl)cc1N1CCC(C(=O)N(C)Cc2ccccc2)C1=O (centres undefined),0.3,-6.8
CN(c1ccc(Cl)cc1)c1cc2c(c3c1ccn3C)C1CCC2O1 (centres undefined),1.2,99.7*
CC(C)C(=O)Nc1ccc(C2(C(=O)NCc3cc(F)cc(F)c3)CCCCC2)cc1,-3.1,-6.9
Cc1nc2c(C(=O)NCc3ccccc3)cnn2c(C)c1Cc1cccc(Br)c1,-6.3,66.0*
O=C(Nc1ccccc1)c1cccc2c3c([nH]c12)CCCC3,-1.4,76.2*
SMILES,Pf apPOL block,mHTT-CaM PPI inh
O=C(Nc1nnc(-c2ccc(Cl)cc2Cl)o1)c1cnccn1,-4.9,-18.4
CN(C)c1ccc(NC(=O)CCC2CCCCC2)cc1,-2.5,63.1*
Cc1ccc(C)c(N2C(=O)NC3CC2(C)Oc2ccccc23)c1 (centres undefined),-2.4,12.0
COc1ccc(C)cc1-n1cnc2cc(C(=O)NCC(OC)OC)ccc21,-1.6,5.0
CCCNC(=O)c1c[nH]c2ccc(S(=O)(=O)N(C)c3cc(C)ccc3C)cc2c1=O,-2.8,4.0
O=[N+]([O-])c1ccc2nc(-c3ccccc3)[nH]c2c1,30.9,11.0
NCCNC(=O)/C(=C1\Nc2ccc([N+](=O)[O-])cc2N1)[N+](=O)[O-],2.9,63.0*
NC(=O)CSc1nc2ccccc2n1CCOc1ccc(Cl)cc1,2.0,64.3*
CC(=O)Nc1ccc(S(=O)(=O)Nc2ccc3c(c2)OC(C)(C)O3)cc1,-1.1,3.7
CCC(C)n1c(=N)c(S(=O)(=O)c2ccc(Cl)cc2)cc2c(=O)n3cccc(C)c3nc21 (centres undefined),-2.3,3.0
O=C1S/C(=C\c2ccc(F)cc2)C(=O)N1CNc1ccc(Br)cc1,-3.6,24.0
Cc1ccc(C(=O)Nc2c3c(nn2-c2ccccc2C)CS(=O)(=O)C3)cc1C,-2.7,8.0
CC1=C(C(=O)Nc2ccccc2C)C2(CCCCC2)OC1=O,-0.2,-6.2
Cc1ccc(-c2nc3ncccc3o2)cc1NC(=O)c1ccc([N+](=O)[O-])cc1[N+](=O)[O-],1.5,2.0
Cc1oc2ccn(Cc3ccc(F)cc3)c(=O)c2c1C(=O)NC(C)C,-5.4,80.4*
CC(C)NC(=O)c1ccc(OCC2CCN(C(=O)c3cccc(F)c3)CC2)cc1,-0.9,8.6
O=c1[nH]c(O)c(C=C2C=Nc3ccccc32)[nH]1,-17.8,·
CC1=NOC(=O)/C1=C/c1ccc(OCc2cccc(F)c2)c(Cl)c1,-4.1,1.0
CC1(C)Oc2ccc(Br)cc2C2CC(c3cccs3)=NN21 (centres undefined),-3.3,59.0*
O=C(/C=C/c1ccccc1)Nc1c2c(nn1-c1ccc(F)cc1)CSC2,-9.1,76.0*
Cc1nnc(-c2cccn2CC(=O)NCCc2ccc(Cl)cc2)o1,-0.5,-5.5
O=S(=O)(Nc1cccn2ncnc12)c1ccccc1Cl,-1.3,-6.0
